This is an account of results in PubChem BioAssay (Tox21).

The nature of assay [1]: A CellTox Green Cytotoxicity Assay to monitor cytotoxicity in HepG2 cells - 0 hour (AID 1224882). Also: nearly all actives have a fitted effect of over 35% in size. Put shortly:
(§1)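 Real-time, homogeneous cytotoxicity readout: dead-cell DNA staining by CellTox Green in HepG2 monolayers, fluorescence measured at timed intervals up to 40 h of continuous compound exposure.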

Assay [2] is described as follows: A CellTox Green Cytotoxicity Assay to monitor cytotoxicity in HepG2 cells - 32 hour (AID 1224883). Also: nearly all actives have a fitted effect of over 50% in size. Also: potency is read from the fitted curve at half-maximal effect. Summed up:
as §1

The nature of assay [3]: qHTS RealTime-Glo MT Cell Viability Assay in HepG2 cells - 16 hour (AID 1224885). Also: nearly all actives have a fitted effect of over 50% in size. Put shortly:
(§2)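 Cells + NanoLuc/prosubstrate dispensed (600 cells/well) → 5 h at 37 C/5% CO2 → compounds in DMSO transferred → 40 h incubation at 37 C, luminescence read at 0, 8, 16, 24, 32, 40 h.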
In general terms: Quantitative high-throughput screening tests each substance at several concentrations.

A short description of assay [4]: qHTS RealTime-Glo MT Cell Viability Assay in HEK293 cells - 24 hour (AID 1224886). Also: nearly all actives have a fitted effect of over 50% in size. Also: potency is read from the fitted curve at half-maximal effect. Summed up:
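Tox21 10K qHTS, HEK293, 600 cells/well, RealTime-Glo reagent co-dispensed with cells; 5 h preincubation, compound by pintool, 37 C, luminescence at 0–40 h.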

Assay [5] can be described thus: qHTS RealTime-Glo MT Cell Viability Assay in HEK293 cells - 8 hour (AID 1224887). Also: nearly all actives have a fitted effect of over 50% in size. Also: potency is read from the fitted curve at half-maximal effect. Put shortly: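 Nonlytic bioluminescent viability monitoring. HEK293 at 600 cells/well with reagent; 5 h settle; compound transfer by pintool; plates held at 37 C and read at set time points.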
Assay [6] can be described thus: A CellTox Green Cytotoxicity Assay to monitor cytotoxicity in HEK293 cells - 16 hour (AID 1224888). Also: nearly all actives have a fitted effect of over 35% in size. Summed up: (§3)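 Cytotoxicity was tracked continuously in HEK293 cells by a DNA-binding dye excluded from viable cells. Compounds were transferred in DMSO 5 h after seeding; fluorescence was recorded at intervals up to 40 h.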
Assay [7] is described as follows: qHTS RealTime-Glo MT Cell Viability Assay in HepG2 cells - 0 hour (AID 1224889). Also: nearly all actives have a fitted effect of over 50% in size. Put shortly: as §2
Assay [8] is described as follows: A CellTox Green Cytotoxicity Assay to monitor cytotoxicity in HepG2 cells - 8 hour (AID 1224890). Also: nearly all actives have a fitted effect of over 45% in size. Summed up: as §1
The nature of assay [9]: qHTS assay to identify small molecule antagonists of the estrogen receptor alpha (ER-alpha) signaling pathway using the BG1 cell line in the presence of 0.1 nM 17-beta-estradiol - cell viability counter screen (AID 1259241). Also: nearly all actives have a fitted effect of over 40% in size. Also: potency is read from the fitted curve at half-maximal effect. Summed up:
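Following 5 days in phenol red-free medium with charcoal-stripped serum, VM7Luc4E2 cells received test compounds alongside 0.1 nM 17beta-estradiol (final) at 37C for 22 hr. Live cells were then quantified via protease-substrate fluorescence.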

Assay [10] can be described thus: qHTS assay to identify small molecule antagonists of the androgen receptor (AR) signaling pathway using the MDA cell line in the presence of 0.5 nM R1881 - cell viability counter screen (AID 1259242). Also: nearly all actives have a fitted effect of over 45% in size. Summed up: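 Cytotoxicity toward MDA-kb2 cells is measured by CellTiter-Fluor live-cell protease fluorescence after 16 hr compound exposure at 37C in the presence of 0.5 nM R1881 stimulator.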

In assay [11] the target is Estrogen receptor (Homo sapiens) (UniProt P03372). Briefly: qHTS assay to identify small molecule antagonists of the estrogen receptor alpha (ER-alpha) signaling pathway using the BG1 cell line in the presence of 0.1 nM 17-beta-estradiol (AID 1259244). Also: nearly all actives have a fitted effect of over 50% in size. Put shortly:
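After 5 days in hormone-depleted medium (charcoal-stripped serum, no phenol red), VM7Luc4E2 cells were seeded, incubated 24 h, then co-treated with compound and 0.1 nM (final) estradiol for 22 h before luminescence detection.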

A short description of assay [12]: qHTS assay to identify small molecule phospholipidosis (PLD) inducers (AID 1259344; active = well fitted curve in the direction sought with a large enough effect; an effect the other way counts as inactive or inconclusive). Summed up:
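Quantitative HTS in HepG2: compound plus LipidTOX Red dye for 24 h, paraformaldehyde fixation with Hoechst 33342, widefield high-content imaging; amiodarone as positive and DMSO as negative control.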

The nature of assay [13]: qHTS assay to identify small molecule HDAC inhibitors - cell viability counter screen (AID 1259365). Summed up:
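HCT-116 wild-type, overnight attachment; 2hr drug exposure, 37C; CellTiter-Glo luminescent ATP readout after 30min RT.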

Assay [14] can be described thus: qHTS assay to identify small molecule agonists of the sonic hedgehog signaling (Shh) pathway - cell viability counter screen (AID 1259366). Also: nearly all actives have a fitted effect of over 50% in size. Also: potency is read from the fitted curve at half-maximal effect. Put shortly: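 Compounds in DMSO were pin-transferred onto 3T3 Gli1-Luc cells that had settled 4hr; plates then stood 24hr at 37C and 5% CO2. One hour before the end, CellTiter-Fluor was added and fluorescence recorded.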
The nature of assay [15]: qHTS assay to identify small molecule antagonists of the sonic hedgehog signaling (Shh) pathway - cell viability counter screen (AID 1259367). Also: nearly all actives have a fitted effect of over 55% in size. Also: potency is read from the fitted curve at half-maximal effect. Summed up: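 Seed 3T3 Gli1-Luc cells at 2,000 per well; incubate 4 hr; add compound in DMSO, then conditioned medium; incubate at 37C with 5% CO2; add CellTiter-Fluor after 23 hr; read fluorescence 1 hr later.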
The nature of assay [16]: qHTS assay to identify small molecule agonists of the sonic hedgehog signaling (Shh) pathway (AID 1259368; calls by dose curve;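 also: NIH/3T3-derived 3T3Gli1-Luc cells carrying a stable Gli1-driven firefly luciferase reporter; series mostly up to about 92 µM; nearly all actives have a fitted effect of over 15% in size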). Put shortly: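 Steps: seed 3T3 Gli1-Luc cells, incubate 4 hr at 37 C, pin-transfer compounds in DMSO alongside a positive control, incubate 24 hr, add luciferase detection reagent, wait 30 min at room temperature, read luminescence.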
Assay [17] in a line: qHTS assay to identify small molecule antagonists of the sonic hedgehog signaling (Shh) pathway (AID 1259369; calls by dose curve; also: nearly all actives have a fitted effect of over 45% in size; also: potency is read from the fitted curve at half-maximal effect). Summed up: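 Inhibition of Shh signalling is measured as reduced Gli1-response-element firefly luciferase output in an NIH/3T3-derived stable reporter clone stimulated with conditioned medium for 24hr.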
In assay [18] the target is Androgen receptor (Homo sapiens) (UniProt P10275). Briefly: qHTS assay to identify small molecule antagonists of the androgen receptor (AR) signaling pathway using the MDA cell line in the presence of 0.5 nM R1881 (AID 1259243). Also: nearly all actives have a fitted effect of over 50% in size. Also: potency is read from the fitted curve at half-maximal effect. Put shortly: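 Steps: seed MDA-kb2 cells, incubate 5 hr at 37C; pin-transfer compounds in DMSO; add R1881 to 0.5 nM final; incubate 16 hr; add ONE-Glo, wait 30 min at room temperature; read luminescence.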
Androgen receptor (Homo sapiens), sequence (P10275 whole entry, looked up): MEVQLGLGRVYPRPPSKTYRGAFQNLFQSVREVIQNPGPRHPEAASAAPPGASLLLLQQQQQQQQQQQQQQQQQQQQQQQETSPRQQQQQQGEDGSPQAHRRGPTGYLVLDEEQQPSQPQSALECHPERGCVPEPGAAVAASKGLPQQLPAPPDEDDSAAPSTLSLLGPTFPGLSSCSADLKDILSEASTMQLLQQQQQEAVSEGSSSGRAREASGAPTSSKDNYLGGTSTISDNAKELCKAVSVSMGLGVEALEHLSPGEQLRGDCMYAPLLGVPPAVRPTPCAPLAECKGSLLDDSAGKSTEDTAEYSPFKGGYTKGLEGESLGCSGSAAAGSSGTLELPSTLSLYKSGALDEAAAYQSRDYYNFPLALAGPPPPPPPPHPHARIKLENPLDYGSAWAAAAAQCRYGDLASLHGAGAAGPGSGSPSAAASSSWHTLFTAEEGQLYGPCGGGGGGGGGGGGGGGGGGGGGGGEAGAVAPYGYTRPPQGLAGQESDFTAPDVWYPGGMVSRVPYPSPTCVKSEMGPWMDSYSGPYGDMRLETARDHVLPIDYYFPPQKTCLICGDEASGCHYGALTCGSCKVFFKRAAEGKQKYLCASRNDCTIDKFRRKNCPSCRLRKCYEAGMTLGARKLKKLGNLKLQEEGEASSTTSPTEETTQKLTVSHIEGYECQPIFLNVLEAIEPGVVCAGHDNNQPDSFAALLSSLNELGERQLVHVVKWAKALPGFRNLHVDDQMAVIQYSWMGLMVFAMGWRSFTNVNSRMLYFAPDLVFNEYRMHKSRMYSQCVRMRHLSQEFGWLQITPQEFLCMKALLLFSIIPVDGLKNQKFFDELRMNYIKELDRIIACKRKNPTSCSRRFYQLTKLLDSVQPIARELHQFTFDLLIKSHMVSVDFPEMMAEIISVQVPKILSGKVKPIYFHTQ

Assay [19] in a line: qHTS assay to identify small molecule HDAC inhibitors (AID 1259364). Also: top concentration of the series differs between compounds; nearly all actives have a fitted effect of over 45% in size. Put shortly:
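Homogeneous cell-based luminescent assay of endogenous class I/II HDAC activity; HCT-116 cells, 2 h compound exposure, 30 min HDAC-Glo development at RT.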

A short description of assay [20]: A CellTox Green Cytotoxicity Assay to monitor cytotoxicity in HEK293 cells - 8 hour (AID 1224884). Also: nearly all actives have a fitted effect of over 35% in size. Put shortly:
as §3

Structures are written as SMILES. Inconclusive results are not listed. Calls of active or inactive are those of the source. Unless noted, calls follow the shape of the dose curve; as a rule, active = well fitted curve in the direction sought with a large enough effect in the repeat runs; inconclusive = weak or mixed curves; inactive = no such curve, though single readings can be large; an effect the other way counts as inactive or inconclusive.
% is scaled to controls: 0 for no effect and ±100 for the full control effect.

Estrogen receptor (Homo sapiens), sequence (P03372 whole entry, looked up): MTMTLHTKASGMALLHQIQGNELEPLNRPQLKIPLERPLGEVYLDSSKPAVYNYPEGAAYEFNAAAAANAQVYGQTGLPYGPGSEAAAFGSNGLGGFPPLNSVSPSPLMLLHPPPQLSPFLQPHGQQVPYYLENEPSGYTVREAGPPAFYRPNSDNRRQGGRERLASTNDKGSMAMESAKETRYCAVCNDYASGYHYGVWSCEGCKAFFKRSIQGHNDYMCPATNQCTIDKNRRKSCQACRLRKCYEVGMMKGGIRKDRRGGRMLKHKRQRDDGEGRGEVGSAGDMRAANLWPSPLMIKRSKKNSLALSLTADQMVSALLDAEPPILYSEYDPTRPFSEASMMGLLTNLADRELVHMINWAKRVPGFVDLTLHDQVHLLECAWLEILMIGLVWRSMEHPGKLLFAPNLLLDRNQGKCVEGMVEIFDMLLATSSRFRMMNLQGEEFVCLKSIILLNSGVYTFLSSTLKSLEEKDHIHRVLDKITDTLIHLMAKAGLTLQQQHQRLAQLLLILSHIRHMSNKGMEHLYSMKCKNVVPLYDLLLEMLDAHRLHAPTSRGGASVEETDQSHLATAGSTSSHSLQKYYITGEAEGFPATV

Consider `C#C[C@]1(OC(C)=O)CC[C@H]2[C@@H]3CCC4=C/C(=N/O)CC[C@@H]4[C@H]3CC[C@@]21CC`, for which the Potency result in assay [1], in [2], in assay [3], in [6], in assay [7] and in [8] was “inactive” each time. In addition, the Potency result in assay [9], in assay [10], in assay [11], in [12], in [13] and in assay [14] was “inactive” in each case. Moreover, the Potency result in assay [15], in assay [16] and in [17] was “inactive” in each case. The results for the Potency in [4] and in assay [5] were 23.9 µM (active) and 21.3 µM (active), respectively.

Consider `CNc1ccc([N+](=O)[O-])cc1`, for which the Potency result in assay [1], in [2], in assay [3], in assay [4], in assay [5] and in assay [6] was “inactive” throughout. Moreover, the Potency entry in assay [7], in assay [8], in assay [11], in assay [19], in [13] and in [15] was “inactive” throughout. Besides, the Potency entry in [16] and in [17] was “inactive” throughout. Also, the figures for the Potency in assay [9], in assay [18] and in [14] were 43.4 µM (active), 15.4 µM (active) and 19.4 µM (active), respectively.

Consider `C=C(C)C(=O)OCCCCCCCCCC`, for which the Potency result in [1], in assay [2], in assay [3], in assay [4], in assay [5] and in [7] was “inactive” throughout. Also, the Potency result in assay [8], in [10], in [19], in assay [13] and in assay [16] was “inactive” in each case. The Potency in assay [15] is 54.9 µM (active); in assay [17] it was 13.8 µM (active).

With `Nc1ccc(NCCO)c([N+](=O)[O-])c1`, the Potency entry in [1], in assay [2], in assay [20], in assay [4], in assay [5] and in [6] was “inactive” throughout. Besides, the Potency result in assay [8], in [19], in assay [13], in [16] and in [17] was “inactive” each time.

Consider `CCN1C(=O)c2ccccc2C1Nc1ccc(OCCN2CCCCC2)cc1` (stereo unspecified), for which the Potency entry in [1], in assay [2], in [3], in [6], in assay [7] and in assay [8] was “inactive” each time. Further, the Potency result in assay [9], in assay [10], in assay [18], in [11], in [19] and in [13] was “inactive” in each case. Besides, the Potency entry in assay [14], in assay [15] and in [16] was “inactive” in each case. Besides, the Potency in assay [4] is 4.77 µM (active); in assay [5], 3.79 µM (active); in [17], 13.3 µM (active). Moreover, in [12], the PLD induction is 0.829% [at 7.66 µM] (inactive).

For the compound `COCCOc1cc2cc(C(=O)NC3CCN(C(C)C)CC3)n(CC(=O)Nc3ccc(Cl)cn3)c2cn1`, the Potency entry in assay [1], in assay [2], in [3], in assay [6], in assay [8] and in [9] was “inactive” each time. Also, the Potency result in assay [10], in [19], in assay [13], in [14], in [15] and in assay [16] was “inactive” each time. Further, in assay [17], the Potency was 15.2 µM (active).

Turning to `CCCCNS(=O)(=O)c1ccc(C)cc1`, the Potency result in assay [1], in [3], in [4], in assay [5], in assay [6] and in assay [7] was “inactive” each time. Besides, the Potency entry in assay [8], in assay [9], in [10], in [11], in [19] and in assay [13] was “inactive” in each case. Besides, the Potency result in assay [15], in assay [16] and in assay [17] was “inactive” each time. Besides, the Potency in assay [2] was 4.9 µM (active).
